The panel holds about 83,000 compounds, 20% with a hit somewhere; the sample as a whole holds those more often.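 Each cell line was grown in a 96-well plate and treated with one concentration of compound for 48 hours. Values below 10 were considered active.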 The source made the active and inactive calls.
What was measured:
Assay in all cases: NCI-60 one-dose screen, 48 h (100 = growth as untreated, 0 = no growth, -100 = all killed)
Conditions in all cases: 10 µM unless noted
SR leukemia = test system: SR leukemia
RPMI-8226 leukemia = test system: RPMI-8226 leukemia
OVCAR-8 ovarian = test system: OVCAR-8 ovarian
OVCAR-5 ovarian = test system: OVCAR-5 ovarian
OVCAR-4 ovarian = test system: OVCAR-4 ovarian
SK-OV-3 ovarian = test system: SK-OV-3 ovarian
IGROV1 ovarian = test system: IGROV1 ovarian
OVCAR-3 ovarian = test system: OVCAR-3 ovarian
HS 578T breast = test system: HS 578T breast
T-47D breast = test system: T-47D breast
BT-549 breast = test system: BT-549 breast
MDA-MB-435 melanoma = test system: MDA-MB-435 melanoma
SW-620 colon = test system: SW-620 colon
MCF7 breast = test system: MCF7 breast
HCT-116 colon = test system: HCT-116 colon
HCC-2998 colon = test system: HCC-2998 colon
NCI/ADR-RES ovarian = test system: NCI/ADR-RES ovarian
KM12 colon = test system: KM12 colon

Measured: growth

C[C@H]1O[C@@H](O[C@H]2[C@@H](O)C[C@H](O[C@H]3[C@@H](O)C[C@H](O[C@H]4CC[C@]5(C)C6C[C@@H](O)[C@]7(C)[C@@H](C8=CC(=O)OC8)CC[C@]7(O)C6CC[C@@H]5C4)O[C@@H]3C)O[C@@H]2C)C[C@H](O)[C@@H]1O (stereo partly drawn)
active: SR leukemia -9.87% | RPMI-8226 leukemia -23.7% | OVCAR-8 ovarian -93.5% | OVCAR-5 ovarian -99.7% | OVCAR-4 ovarian -29.6% | SK-OV-3 ovarian -93.3% | IGROV1 ovarian -38.4% | OVCAR-3 ovarian -100% | HS 578T breast -9.01% | T-47D breast -49.1% | BT-549 breast -89.6% | MDA-MB-435 melanoma -100% | SW-620 colon -97.9% | MCF7 breast -26.5% | HCT-116 colon -88.7% | HCC-2998 colon -79.1%

CC(C)N(Cc1ccccc1)c1c(S)ssc1=S
inactive: OVCAR-8 ovarian 14.7% | OVCAR-5 ovarian 14.1% | SK-OV-3 ovarian 11.7% | OVCAR-3 ovarian 28.1% | NCI/ADR-RES ovarian 15.9% | MDA-MB-435 melanoma 11.8% | HCC-2998 colon 24.8% | KM12 colon 11.5%
active: SR leukemia 2.98% | RPMI-8226 leukemia -65.4% | OVCAR-4 ovarian -2.68% | IGROV1 ovarian -39.4% | HS 578T breast 6.03% | BT-549 breast -4.86% | SW-620 colon 9.47% | MCF7 breast 3.04% | HCT-116 colon 5.93%

OC(c1cc(-c2cccc(Cl)c2)nc2ccccc12)C1CCCCN1 (stereo not drawn)
active: SR leukemia -33.8% | RPMI-8226 leukemia -26.8% | OVCAR-8 ovarian -52.6% | OVCAR-5 ovarian 2.42% | OVCAR-4 ovarian -7.1% | IGROV1 ovarian -61.7% | OVCAR-3 ovarian -13.1% | T-47D breast -71.6% | MDA-MB-435 melanoma -56.9% | SW-620 colon -66.6% | MCF7 breast -86.9% | HCT-116 colon -89.8% | KM12 colon -88.1%
inactive: SK-OV-3 ovarian 48.3% | HS 578T breast 34.9%

CCN1CC2=C(Nc3nc(SC)[nH]c(=O)c3C2c2cc(OC)c(OC)c(OC)c2)/C(=C/c2cc(OC)c(OC)c(OC)c2)C1 (stereo not drawn)
inactive: SR leukemia 82.5% | RPMI-8226 leukemia 96.7% | OVCAR-8 ovarian 94% | OVCAR-5 ovarian 106% | OVCAR-4 ovarian 95.9% | SK-OV-3 ovarian 110% | IGROV1 ovarian 120% | OVCAR-3 ovarian 116% | HS 578T breast 111% | NCI/ADR-RES ovarian 105% | BT-549 breast 102% | MDA-MB-435 melanoma 93.5% | SW-620 colon 102% | MCF7 breast 86.2% | HCT-116 colon 92.6% | HCC-2998 colon 102% | KM12 colon 97.5%

COc1cc(/C=N/OC(=O)Nc2ccccc2)cc(OC)c1OC
inactive: SR leukemia 89.7% | RPMI-8226 leukemia 93.7% | OVCAR-8 ovarian 113% | OVCAR-5 ovarian 104% | OVCAR-4 ovarian 105% | SK-OV-3 ovarian 104% | IGROV1 ovarian 95.9% | OVCAR-3 ovarian 114% | HS 578T breast 114% | NCI/ADR-RES ovarian 109% | BT-549 breast 105% | MDA-MB-435 melanoma 124% | SW-620 colon 108% | MCF7 breast 108% | HCT-116 colon 94.3% | HCC-2998 colon 106% | KM12 colon 113%

CCCCCc1c(C)[nH]c(/C=C2\N=C(c3ccc[nH]3)C=C2OCc2ccccc2)c1C
active: SR leukemia -26.1% [100 µM] | RPMI-8226 leukemia -46.2% [100 µM] | OVCAR-8 ovarian -64.2% [100 µM] | OVCAR-5 ovarian -98% [100 µM] | OVCAR-4 ovarian -89.3% [100 µM] | SK-OV-3 ovarian -97.1% [100 µM] | IGROV1 ovarian -66% [100 µM] | OVCAR-3 ovarian -89% [100 µM] | NCI/ADR-RES ovarian -48.5% [100 µM] | T-47D breast -77.7% [100 µM] | BT-549 breast -94.6% [100 µM] | MDA-MB-435 melanoma -93.9% [100 µM] | SW-620 colon -34.7% [100 µM] | MCF7 breast -73% [100 µM] | HCT-116 colon -94.7% [100 µM] | HCC-2998 colon -87.8% [100 µM]

CC(=O)N1N=C(c2ccc(Nc3nc(NCCO)nc(NCCO)n3)cc2)CC1c1ccc(Cl)cc1 (stereo not drawn)
inactive: SR leukemia 142% | RPMI-8226 leukemia 112% | OVCAR-8 ovarian 104% | OVCAR-5 ovarian 103% | OVCAR-4 ovarian 104% | SK-OV-3 ovarian 101% | IGROV1 ovarian 99.4% | OVCAR-3 ovarian 96.4% | NCI/ADR-RES ovarian 99.8% | T-47D breast 66.2% | BT-549 breast 87.9% | MDA-MB-435 melanoma 101% | SW-620 colon 107% | MCF7 breast 90.5% | HCT-116 colon 83.4% | HCC-2998 colon 102%

O=C(CC(C(=O)c1ccccc1)N1CCN(Cc2ccccc2)CC1)c1ccccc1 (stereo not drawn)
inactive: SR leukemia 57.2% | RPMI-8226 leukemia 28.7% | OVCAR-8 ovarian 90.7% | OVCAR-5 ovarian 86.3% | OVCAR-4 ovarian 86.5% | SK-OV-3 ovarian 112% | IGROV1 ovarian 119% | OVCAR-3 ovarian 58.8% | HS 578T breast 92.5% | NCI/ADR-RES ovarian 97.1% | T-47D breast 45.6% | MDA-MB-435 melanoma 109% | SW-620 colon 11.8% | MCF7 breast 52.1% | HCT-116 colon 22.8% | KM12 colon 101%

Cn1cnc([N+](=O)[O-])c1Sc1nc(N)nc2nc[nH]c12
active: RPMI-8226 leukemia -19.5% | SK-OV-3 ovarian 2.59% | IGROV1 ovarian -13.1%
inactive: SR leukemia 10.5% | OVCAR-8 ovarian 29.5% | OVCAR-5 ovarian 28.7% | OVCAR-4 ovarian 42.8% | OVCAR-3 ovarian 22.7% | HS 578T breast 65.6% | T-47D breast 47.2% | BT-549 breast 43.4% | MDA-MB-435 melanoma 25% | SW-620 colon 50.7% | MCF7 breast 15.1% | HCT-116 colon 23% | HCC-2998 colon 19.6%

C/C(=C\CCc1ccoc1)CC/C=C(\C)CCCC1COC(=O)C1 (stereo not drawn)
inactive: SR leukemia 100% | RPMI-8226 leukemia 97.1% | OVCAR-8 ovarian 95.6% | OVCAR-5 ovarian 101% | OVCAR-4 ovarian 87.6% | SK-OV-3 ovarian 101% | IGROV1 ovarian 96.1% | OVCAR-3 ovarian 105% | HS 578T breast 97.5% | T-47D breast 87.7% | MDA-MB-435 melanoma 88.8% | SW-620 colon 103% | MCF7 breast 90.6% | HCT-116 colon 98.2% | HCC-2998 colon 107% | KM12 colon 93.3%

CC1CN(C2CCCCC2)C(=O)NC1=O (stereo not drawn)
inactive: SR leukemia 80.3% | RPMI-8226 leukemia 111% | OVCAR-8 ovarian 104% | OVCAR-5 ovarian 105% | OVCAR-4 ovarian 116% | SK-OV-3 ovarian 107% | IGROV1 ovarian 110% | OVCAR-3 ovarian 111% | HS 578T breast 110% | NCI/ADR-RES ovarian 119% | T-47D breast 93% | MDA-MB-435 melanoma 112% | SW-620 colon 102% | MCF7 breast 101% | HCT-116 colon 101% | KM12 colon 111%

COC(=O)[C@H](Cc1cn(C)cn1)NC(=O)[C@H](Cc1ccccc1)NC(=O)Nc1cc(C(F)(F)F)cc(C(F)(F)F)c1
active: SR leukemia -39% [100 µM] | RPMI-8226 leukemia -58.8% [100 µM] | OVCAR-8 ovarian -87.9% [100 µM] | OVCAR-5 ovarian -94% [100 µM] | OVCAR-4 ovarian -87.1% [100 µM] | SK-OV-3 ovarian -100% [100 µM] | IGROV1 ovarian -56.3% [100 µM] | OVCAR-3 ovarian -99.1% [100 µM] | NCI/ADR-RES ovarian 4.87% [100 µM] | T-47D breast -55.3% [100 µM] | BT-549 breast -95.5% [100 µM] | MDA-MB-435 melanoma -85.4% [100 µM] | SW-620 colon -46.2% [100 µM] | MCF7 breast -60.8% [100 µM] | HCT-116 colon -91.5% [100 µM] | HCC-2998 colon -86.9% [100 µM] | KM12 colon -92.2% [100 µM]

O=C1C2C(C(=O)N1CC[Se][Se]CCN1C(=O)C3C(C1=O)[C@H]1C=C[C@@H]3C1)[C@H]1C=C[C@@H]2C1 (stereo partly drawn)
active: SR leukemia 4.3% | RPMI-8226 leukemia -43.7% | OVCAR-8 ovarian -80.7% | OVCAR-5 ovarian -15.4% | OVCAR-4 ovarian -33.3% | SK-OV-3 ovarian -50% | IGROV1 ovarian -47.2% | OVCAR-3 ovarian -58% | HS 578T breast -11.4% | T-47D breast 5.4% | BT-549 breast -40.3% | MDA-MB-435 melanoma -65.9% | SW-620 colon 8.38% | MCF7 breast 9.03% | HCT-116 colon 1.96% | KM12 colon 0.112%
inactive: HCC-2998 colon 28.6%

CNc1nc(NC2CCCC2)nc(Sc2ccc(OC)cc2)n1
active: SR leukemia -0.593% [100 µM] | RPMI-8226 leukemia -11.2% [100 µM] | OVCAR-3 ovarian -25.5% [100 µM] | BT-549 breast 7.66% [100 µM] | MDA-MB-435 melanoma 0.45% [100 µM] | HCT-116 colon 0.657% [100 µM] | KM12 colon 1.94% [100 µM]
inactive: OVCAR-8 ovarian 20.2% [100 µM] | OVCAR-5 ovarian 59.5% [100 µM] | OVCAR-4 ovarian 36.9% [100 µM] | SK-OV-3 ovarian 74.9% [100 µM] | IGROV1 ovarian 45.9% [100 µM] | NCI/ADR-RES ovarian 11.9% [100 µM] | T-47D breast 27.3% [100 µM] | SW-620 colon 21% [100 µM] | MCF7 breast 30.9% [100 µM] | HCC-2998 colon 38% [100 µM]

N#Cc1c(-c2ccc(F)cc2)n2c(nc1=O)SC(=O)C2=O
inactive: SR leukemia 91.3% | RPMI-8226 leukemia 76.8% | OVCAR-8 ovarian 98% | OVCAR-5 ovarian 110% | OVCAR-4 ovarian 100% | SK-OV-3 ovarian 115% | IGROV1 ovarian 108% | OVCAR-3 ovarian 123% | HS 578T breast 104% | T-47D breast 114% | BT-549 breast 99.1% | MDA-MB-435 melanoma 96.5% | SW-620 colon 103% | MCF7 breast 89.4% | HCT-116 colon 102% | HCC-2998 colon 102%

ICCC(c1ccccc1)(c1ccccc1)c1ccccc1
inactive: RPMI-8226 leukemia 20% | OVCAR-8 ovarian 70.8% | OVCAR-5 ovarian 82.6% | OVCAR-4 ovarian 50.8% | SK-OV-3 ovarian 74.6% | IGROV1 ovarian 61.7% | OVCAR-3 ovarian 58.1% | HS 578T breast 48.3% | NCI/ADR-RES ovarian 74.6% | T-47D breast 39.2% | MDA-MB-435 melanoma 35.9% | SW-620 colon 80.7% | MCF7 breast 35.1% | HCT-116 colon 33.2% | KM12 colon 57.7%
active: SR leukemia -28.7%

O=C(CNC(=O)c1cccc2ccccc12)Nc1ccccc1Oc1cccc(O)c1
inactive: SR leukemia 18.7% [5 µM] | RPMI-8226 leukemia 25.9% [5 µM] | OVCAR-8 ovarian 15.3% [5 µM] | OVCAR-5 ovarian 39.9% [5 µM] | OVCAR-4 ovarian 59.1% [5 µM] | IGROV1 ovarian 42.9% [5 µM] | NCI/ADR-RES ovarian 13% [5 µM] | T-47D breast 42.3% [5 µM] | BT-549 breast 18.7% [5 µM] | SW-620 colon 20.3% [5 µM] | MCF7 breast 20.5% [5 µM] | HCC-2998 colon 58.3% [5 µM] | KM12 colon 22.8% [5 µM]
active: SK-OV-3 ovarian 7.7% [5 µM] | OVCAR-3 ovarian -10.8% [5 µM] | MDA-MB-435 melanoma -48% [5 µM] | HCT-116 colon 8.18% [5 µM]

— PubChem BioAssay (NCI)
